Experimental data reported in PubChem BioAssay.

System: not listed separately
Assay: small-molecule microarray binders of probe aLefty2, primary screen, biochemical, biotinylated probe, 635/667 nm fluorescence (AID 1094);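 also: score merges spot fluorescence near 667 nm with spot signal-to-noise ratio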
Conditions: higher = more signal

| Compound | composite z-score |
| --- | --- |
| O=C(NCCN1CCOCC1)[C@@H]1c2ccccc2C(=O)N(C2CCCCC2)[C@H]1c1ccc(CO)cc1 | -0.0042 |
| CCCCCCc1nc(-c2cc(C)c(OC)c(C)c2)cc2c1[Si](C(C)C)(C(C)C)OC2 | -0.0575 |
| C=CCNC(=O)[C@H]1[C@@H]2C(=O)O[C@@H](c3ccccc3)[C@@H](c3ccccc3)N2[C@@H](c2ccccc2OCCO)[C@]12C(=O)Nc1ccc(C#CCC(C(=O)OC)C(=O)OC)cc12 | 0.65 |
| CC(=O)n1cc(C(O)C2C=CC3C(=O)N(c4ccccc4)C(=O)C3N2Nc2ccc([N+](=O)[O-])cc2)c2ccccc21 (stereo unspecified) | 0.534 |

System: Noggin (protein binding on small-molecule microarray)
Assay: Noggin binders on small-molecule microarray, primary screen, biochemical, 635/667 nm fluorescence (AID 1095);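 also: score merges 667 nm feature fluorescence with signal to noise over triplicate slides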
Conditions: 635 nm fluorescence, higher = more signal

| Compound | composite z-score |
| --- | --- |
| O=C1c2ccccc2[C@](Cc2ccccc2I)(C(=O)NCC(F)(F)F)[C@H](c2ccc(CO)cc2)N1Cc1ccccc1Cl | 0.496 |
| CCCC=C(CCC)[C@@H](NC(=O)c1cccs1)c1ccc(C(F)(F)F)cc1 | 0.989 |
| CCCCN1CC=CC23O[C@@H]4C=CCCOC(=O)C4[C@H]2C(=O)N(CCCCCCO)[C@@H]3C1=O (stereo partly specified) | -0.235 |
| CCCCCN1CC=CC23O[C@@H]4C=CCCOC(=O)C4[C@H]2C(=O)N(CCCCCO)[C@@H]3C1=O (stereo partly specified) | -0.589 |
| O=C(NC1CC1)[C@@H]1c2ccccc2C(=O)N(Cc2ccccc2Cl)[C@H]1c1ccc(CO)cc1 | 1.02 |
| COCCOC(=O)N1C(=O)[C@@]2(c3cc(C#CCC(C(=O)OC)C(=O)OC)ccc31)[C@H](C(=O)N1CCN(c3ncccn3)CC1)[C@H]1C(=O)O[C@H](c3ccccc3)[C@H](c3ccccc3)N1[C@@H]2c1ccccc1OCCO | 1.71 |
| CCCC[C@H]1OB(O)C[C@H]2C1=C(COC)Cn1c(=O)n(-c3ccccc3)c(=O)n12 | 0.0562 |
